For part of these data: Measured potencies and affinities stand elsewhere.
Legend:
Design in all cases: scale not given: direction of the effect not stated beside the values
[1] = target: Protein translocase subunit SecA (Escherichia coli (strain K12)) (UniProt P10408); test: Assay to Identify E. coli SecA ATPase Inhibitors; assay type: functional; conditions: 30 µM
[2] = target: T1, Ubiquitin-activating enzyme e1, putative (Leishmania donovani (strain BPK282A1)) (UniProt E9BSI1); test: Leishmania donovani Ubiquitin Activating Enzyme (LdE1); assay type: functional; conditions: 30 µM
T1 sequence (whole entry): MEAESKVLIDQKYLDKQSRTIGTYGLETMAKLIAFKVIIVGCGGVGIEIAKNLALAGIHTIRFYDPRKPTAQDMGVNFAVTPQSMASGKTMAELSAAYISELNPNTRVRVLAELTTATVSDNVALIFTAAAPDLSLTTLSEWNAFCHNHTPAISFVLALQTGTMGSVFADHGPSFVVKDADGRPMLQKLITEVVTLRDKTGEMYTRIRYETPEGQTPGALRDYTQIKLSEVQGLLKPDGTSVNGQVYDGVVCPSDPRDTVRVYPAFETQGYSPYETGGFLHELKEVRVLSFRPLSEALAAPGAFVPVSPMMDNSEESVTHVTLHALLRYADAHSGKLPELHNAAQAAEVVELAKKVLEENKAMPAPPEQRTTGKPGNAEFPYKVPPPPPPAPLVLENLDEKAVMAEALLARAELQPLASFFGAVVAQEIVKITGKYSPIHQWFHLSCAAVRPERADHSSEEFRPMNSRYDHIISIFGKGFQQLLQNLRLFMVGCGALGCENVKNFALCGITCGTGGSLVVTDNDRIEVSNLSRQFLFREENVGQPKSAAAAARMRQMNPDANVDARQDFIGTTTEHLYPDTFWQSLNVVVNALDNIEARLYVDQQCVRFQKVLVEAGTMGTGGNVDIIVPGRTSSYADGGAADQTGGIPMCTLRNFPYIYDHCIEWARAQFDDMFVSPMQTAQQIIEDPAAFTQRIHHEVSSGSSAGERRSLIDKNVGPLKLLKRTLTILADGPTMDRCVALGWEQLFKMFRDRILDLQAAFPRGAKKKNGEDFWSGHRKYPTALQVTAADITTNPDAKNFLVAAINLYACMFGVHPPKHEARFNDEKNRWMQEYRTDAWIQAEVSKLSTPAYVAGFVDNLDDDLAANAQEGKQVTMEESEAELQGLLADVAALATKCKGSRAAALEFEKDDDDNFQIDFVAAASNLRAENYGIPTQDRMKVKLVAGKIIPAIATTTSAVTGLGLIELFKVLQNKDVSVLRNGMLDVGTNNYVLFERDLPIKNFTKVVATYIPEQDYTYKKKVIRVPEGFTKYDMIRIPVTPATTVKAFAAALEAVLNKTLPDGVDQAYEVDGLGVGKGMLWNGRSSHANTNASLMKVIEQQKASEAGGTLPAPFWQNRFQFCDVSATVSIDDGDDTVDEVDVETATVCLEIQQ

[3] = target: Sialic acid-binding Ig-like lectin 9 (Homo sapiens) (UniProt Q9Y336); test: Hs-Siglec9 ALPHAscreen SOP 20170721; conditions: 10 µM
Sequence of Sialic acid-binding Ig-like lectin 9 (Homo sapiens) (Q9Y336 whole entry): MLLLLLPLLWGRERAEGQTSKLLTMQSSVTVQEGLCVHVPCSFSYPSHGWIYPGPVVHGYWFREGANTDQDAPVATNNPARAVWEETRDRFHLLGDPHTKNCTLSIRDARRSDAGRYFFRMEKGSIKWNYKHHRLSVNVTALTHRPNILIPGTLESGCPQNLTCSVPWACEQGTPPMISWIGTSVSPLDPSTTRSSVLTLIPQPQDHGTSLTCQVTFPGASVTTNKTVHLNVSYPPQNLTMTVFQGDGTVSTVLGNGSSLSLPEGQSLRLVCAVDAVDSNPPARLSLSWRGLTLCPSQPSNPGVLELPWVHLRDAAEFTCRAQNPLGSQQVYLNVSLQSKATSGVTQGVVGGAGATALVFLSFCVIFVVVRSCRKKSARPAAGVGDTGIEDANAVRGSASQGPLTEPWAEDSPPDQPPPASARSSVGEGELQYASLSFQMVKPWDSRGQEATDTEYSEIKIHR

Trypanosoma cruzi = test: Trypanosoma cruzi phosphomannomutase and mannose-1-phosphate guanylyltransferase assay; assay type: functional; conditions: 10 µM
[4] = target: T2, Arginase-2, mitochondrial (Homo sapiens) (UniProt P78540); test: in vitro enzyme assay to detect the production of urea directly proportional to the activity of Arginase II; assay type: functional; conditions: 33.3 µM; further: in the data most compounds retested in dose-response had high values
T2 sequence (whole entry): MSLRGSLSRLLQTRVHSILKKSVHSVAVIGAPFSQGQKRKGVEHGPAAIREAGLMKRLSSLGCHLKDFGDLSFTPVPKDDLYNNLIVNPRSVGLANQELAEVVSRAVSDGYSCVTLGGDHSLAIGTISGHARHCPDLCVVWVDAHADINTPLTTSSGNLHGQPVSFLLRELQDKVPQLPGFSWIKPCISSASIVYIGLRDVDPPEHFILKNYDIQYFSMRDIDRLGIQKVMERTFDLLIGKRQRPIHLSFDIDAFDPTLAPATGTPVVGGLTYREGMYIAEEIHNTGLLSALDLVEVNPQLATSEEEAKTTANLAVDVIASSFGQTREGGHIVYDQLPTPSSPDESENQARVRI

[5] = target: T3, Proteasome subunit beta (Trypanosoma cruzi) (UniProt O96673); test: Trypanosoma cruzi proteasome chymotrypsin-like activity (TcProtChymo) assay.; further: in the data most compounds retested in dose-response had high values; assay type: functional; conditions: 9.37 µM
T3 sequence (whole entry): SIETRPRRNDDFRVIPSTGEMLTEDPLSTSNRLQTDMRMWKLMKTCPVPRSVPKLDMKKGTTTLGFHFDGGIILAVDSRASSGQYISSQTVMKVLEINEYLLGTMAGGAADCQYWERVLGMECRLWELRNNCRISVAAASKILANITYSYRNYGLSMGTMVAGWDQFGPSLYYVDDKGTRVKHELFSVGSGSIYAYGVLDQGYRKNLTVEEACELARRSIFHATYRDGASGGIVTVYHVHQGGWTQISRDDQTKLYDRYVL

Homo sapiens = organism: Homo sapiens; test: To identify inhibition of the IFN signalling (Jak-Stat) pathway via expression of an eGFP reporter gene under the control of an IFN-stimulated response element (ISRE) containing MxA promoter.; assay type: functional; conditions: 30 µM
[6] = target: T4, Tyrosyl-tRNA synthetase, putative (Trypanosoma cruzi (strain CL Brener)) (UniProt Q4DSP6); test: Trypanosoma cruzi tyrosyl tRNA synthetase (TcYRS) _High Tyrosine SOP; assay type: functional; conditions: 30 µM; further: in the data most compounds retested in dose-response had high values
T4 sequence (whole entry): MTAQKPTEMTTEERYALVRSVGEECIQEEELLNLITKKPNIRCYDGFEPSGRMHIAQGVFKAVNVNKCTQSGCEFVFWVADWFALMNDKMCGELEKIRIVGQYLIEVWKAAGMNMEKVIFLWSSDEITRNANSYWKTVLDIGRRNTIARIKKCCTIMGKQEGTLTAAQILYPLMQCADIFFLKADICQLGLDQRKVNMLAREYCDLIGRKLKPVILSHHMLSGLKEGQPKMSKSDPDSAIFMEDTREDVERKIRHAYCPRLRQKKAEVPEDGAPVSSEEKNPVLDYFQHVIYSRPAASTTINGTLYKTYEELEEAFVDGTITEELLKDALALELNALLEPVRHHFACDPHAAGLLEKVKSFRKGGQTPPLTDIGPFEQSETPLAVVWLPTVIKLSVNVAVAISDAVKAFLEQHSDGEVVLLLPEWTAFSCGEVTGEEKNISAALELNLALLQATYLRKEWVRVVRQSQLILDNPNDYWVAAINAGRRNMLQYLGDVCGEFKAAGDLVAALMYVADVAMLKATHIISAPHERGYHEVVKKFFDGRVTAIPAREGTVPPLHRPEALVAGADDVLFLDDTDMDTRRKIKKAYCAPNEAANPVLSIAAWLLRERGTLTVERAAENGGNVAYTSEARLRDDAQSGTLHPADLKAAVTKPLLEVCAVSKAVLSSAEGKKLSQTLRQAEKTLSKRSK

[7] = target: T4, Tyrosyl-tRNA synthetase, putative (Trypanosoma cruzi (strain CL Brener)); test: Trypanosoma cruzi tyrosyl tRNA synthetase (TcYRS) SOP; assay type: functional; conditions: 30 µM
[8] = target: Chromo domain-containing protein 1 (Saccharomyces cerevisiae (strain ATCC 204508 / S288c) (Baker's yeast)) (UniProt P32657); test: ScCHD-1 Enzyme Inhibition Assay; assay type: functional; conditions: 30 µM; further: in the data most compounds retested in dose-response had high values
Sequence of Chromo domain-containing protein 1 (Saccharomyces cerevisiae (strain ATCC 204508 / S288c) (Baker's yeast)) (P32657 whole entry, the tested form may be a part): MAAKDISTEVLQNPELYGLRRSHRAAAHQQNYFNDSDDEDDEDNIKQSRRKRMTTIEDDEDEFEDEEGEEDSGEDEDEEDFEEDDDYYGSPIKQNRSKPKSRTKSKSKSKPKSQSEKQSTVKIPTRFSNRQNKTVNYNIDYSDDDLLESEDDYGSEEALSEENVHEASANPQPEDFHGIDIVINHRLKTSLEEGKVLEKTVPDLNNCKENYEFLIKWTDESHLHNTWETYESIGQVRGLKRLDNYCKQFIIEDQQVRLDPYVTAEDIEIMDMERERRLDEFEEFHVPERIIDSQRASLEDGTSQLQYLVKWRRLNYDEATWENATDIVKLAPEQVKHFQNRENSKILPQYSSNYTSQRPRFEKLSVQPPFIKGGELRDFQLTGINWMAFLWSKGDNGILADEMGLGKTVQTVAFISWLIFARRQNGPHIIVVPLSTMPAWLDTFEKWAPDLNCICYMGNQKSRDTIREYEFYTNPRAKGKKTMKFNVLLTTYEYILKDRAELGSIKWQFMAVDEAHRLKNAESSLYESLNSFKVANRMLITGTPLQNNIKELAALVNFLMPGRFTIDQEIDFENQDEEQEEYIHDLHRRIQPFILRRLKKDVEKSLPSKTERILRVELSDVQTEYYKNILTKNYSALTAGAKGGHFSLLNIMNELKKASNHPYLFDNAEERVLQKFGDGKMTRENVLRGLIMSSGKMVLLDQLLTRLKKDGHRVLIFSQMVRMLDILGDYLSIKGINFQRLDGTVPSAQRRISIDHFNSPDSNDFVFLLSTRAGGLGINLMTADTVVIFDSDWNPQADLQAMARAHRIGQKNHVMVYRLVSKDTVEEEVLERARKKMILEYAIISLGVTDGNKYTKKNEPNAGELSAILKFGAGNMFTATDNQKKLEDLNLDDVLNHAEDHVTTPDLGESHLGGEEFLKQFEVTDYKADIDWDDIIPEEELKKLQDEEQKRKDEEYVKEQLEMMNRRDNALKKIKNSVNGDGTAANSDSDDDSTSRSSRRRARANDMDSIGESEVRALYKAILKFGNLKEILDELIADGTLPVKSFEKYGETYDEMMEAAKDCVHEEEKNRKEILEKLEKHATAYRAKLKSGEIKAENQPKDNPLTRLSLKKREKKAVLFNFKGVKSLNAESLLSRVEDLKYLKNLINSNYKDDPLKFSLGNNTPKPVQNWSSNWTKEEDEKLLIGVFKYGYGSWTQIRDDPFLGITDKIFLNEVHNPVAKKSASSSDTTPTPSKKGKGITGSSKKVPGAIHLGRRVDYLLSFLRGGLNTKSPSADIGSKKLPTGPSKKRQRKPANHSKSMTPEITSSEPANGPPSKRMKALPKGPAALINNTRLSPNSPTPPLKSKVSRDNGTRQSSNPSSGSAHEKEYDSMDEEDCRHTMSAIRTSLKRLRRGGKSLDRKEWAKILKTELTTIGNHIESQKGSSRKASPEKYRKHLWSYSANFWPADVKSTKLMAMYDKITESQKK

Sequence of Protein translocase subunit SecA (Escherichia coli (strain K12)) (P10408 whole entry): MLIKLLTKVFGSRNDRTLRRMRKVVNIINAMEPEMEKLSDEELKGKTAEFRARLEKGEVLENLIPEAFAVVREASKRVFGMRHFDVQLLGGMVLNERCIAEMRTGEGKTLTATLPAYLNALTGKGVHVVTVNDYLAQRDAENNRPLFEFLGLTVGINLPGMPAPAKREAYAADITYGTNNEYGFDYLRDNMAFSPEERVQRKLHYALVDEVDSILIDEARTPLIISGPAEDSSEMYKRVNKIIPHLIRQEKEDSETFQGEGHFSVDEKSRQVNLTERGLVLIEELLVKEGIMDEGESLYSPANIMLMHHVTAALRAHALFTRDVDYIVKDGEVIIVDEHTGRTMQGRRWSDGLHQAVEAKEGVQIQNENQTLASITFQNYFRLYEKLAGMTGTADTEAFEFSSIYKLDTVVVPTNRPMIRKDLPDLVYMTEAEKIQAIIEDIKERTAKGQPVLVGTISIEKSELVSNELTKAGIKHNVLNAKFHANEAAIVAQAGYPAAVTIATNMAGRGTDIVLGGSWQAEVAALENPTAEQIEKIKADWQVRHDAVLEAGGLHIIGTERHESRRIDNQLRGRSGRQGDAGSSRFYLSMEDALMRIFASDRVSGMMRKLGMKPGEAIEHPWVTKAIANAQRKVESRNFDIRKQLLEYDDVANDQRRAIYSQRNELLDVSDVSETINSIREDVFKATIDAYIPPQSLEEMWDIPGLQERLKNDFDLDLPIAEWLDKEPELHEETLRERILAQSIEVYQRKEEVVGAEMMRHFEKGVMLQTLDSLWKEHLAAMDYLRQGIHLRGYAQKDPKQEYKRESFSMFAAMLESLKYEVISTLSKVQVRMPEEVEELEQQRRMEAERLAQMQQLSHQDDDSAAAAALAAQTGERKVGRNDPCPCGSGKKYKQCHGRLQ

SMILES | Percent Effect [1] [%] | Percent Effect [2] [%] | Percent Effect [3] [%] | Percent Effect (Trypanosoma cruzi) [%] | Percent Effect [4] [%] | Percent Effect [5] [%] | Percent Effect (Homo sapiens) [%] | Percent Effect [6] [%] | Percent Effect [7] [%] | Percent Effect [8] [%]
COCC1CN(Cc2ccsc2)Cc2nn(C)cc21 (stereo not given) | -4.97 | 6.49 | -3.38 | -7.11 | 2.83 | 20.9 | 13.5 | 3.68 | 0 | 2.62
CS(=O)(=O)N1Cc2ccccc2C2(CCN(C(=O)c3ccno3)CC2)C1 | 2.76 | 19.5 | -5.73 | -10.7 | 5.48 | 18.4 | 9.88 | 6.76 | 7.5 | -10.6
Cc1ccccc1N1CC2(CCN(S(=O)(=O)c3cccs3)C2)CC1=O (stereo not given) | -1.18 | 24.7 | -0.756 | 0 | -15.5 | 8.67 | 10.2 | 5.8 | 2.5 | -9.98
CC(C)c1cc(C(=O)NCCN2CCCS2(=O)=O)n[nH]1 | -3.62 | 15.4 | 0.501 | 0.469 | 4.92 | 18 | -1.8 | -4.31 | 18.1 | -2.98
COc1ccccc1OCCN1CCCC(c2cc(C(N)=O)[nH]n2)C1 (stereo not given) | -3.66 | 2.67 | 8.25 | -3.01 | 4.43 | 12 | -0.623 | 2.63 | 5.13 | -8.44
CC(=O)N1CCCn2nc(CNS(=O)(=O)c3cc(C)cs3)cc2C1 | -6.27 | 2.7 | -0.0396 | -2.42 | 4.54 | 4.11 | 0.293 | 4.79 | 7.32 | 3.74
O=S(=O)(CCCN1CCCC1Cn1cccn1)c1ccccc1 (stereo not given) | -5.34 | 7.79 | 19.1 | -2.24 | -0.205 | 7.19 | 2.19 | 6.86 | 16.5 | -5.4
CC(C)NC(=O)N1CCN(Cc2ccccn2)CC2(CC(=O)N(C)C2)C1 (stereo not given) | -6.73 | 11.7 | 1.64 | -0.563 | -2.28 | 2.49 | 13.5 | 0 | 0 | -7.79
CC(C)C(NC(=O)Cn1ccc(=O)n(C)c1=O)c1ccc(F)cc1 (stereo not given) | 1.48 | 18.2 | -2.41 | -7.09 | 5.53 | 7.19 | 22.3 | 6.86 | 18.8 | -8.33
CC(O)CNC(=O)NCc1cccnc1OC1CCCC1 (stereo not given) | -1.77 | 13.3 | -3.55 | -3.21 | 7.54 | 2.63 | 10.2 | 6.84 | 2.56 | -11.2
Cc1cccnc1C(=O)N1CCCC(c2[nH]ncc2S(C)(=O)=O)C1 (stereo not given) | -0.892 | 4 | 0.0565 | -4.54 | 3.1 | 0.985 | 20 | 5.29 | 7.5 | -20.1
OC(CNCCn1cccn1)c1ccc2c(c1)OCCO2 (stereo not given) | -5.4 | 13.3 | 10.3 | 1 | 0 | 4.83 | -2.77 | 4.74 | 10.3 | -13.4
CN(C)c1ccc(C(=O)NCC2(c3ccccc3)CCOCC2)cc1 | -0.155 | 22.7 | -5.97 | 1.38 | -2.21 | 15.4 | 9.64 | 0 | 15 | -24.2
CN(Cc1nnc(-c2ccco2)o1)C1CCCN(c2cccnn2)C1 (stereo not given) | 2.65 | 10.3 | -14.4 | -2.91 | -0.82 | 28.4 | 30.2 | 3.35 | 8.43 | 1.33
O=C1CCCc2nccc(-c3ccccc3)c21 | 3.95 | 22.7 | -10 | 2.56 | 0.443 | 27.1 | 9.37 | 3.17 | -45 | -16.7
O=C(Nc1cccc(N2CCCC2)c1)C1CCCN1c1nccs1 (stereo not given) | -2.06 | -15.4 | 6.8 | 8.92 | -1.23 | 1.79 | -2.5 | 8.13 | -1.21 | -2.52
c1ccc(CNC2CCc3ncnn3C2)nc1 (stereo not given) | 0.311 | 12.8 | -14.6 | -4.98 | 1.23 | 21.1 | 30.1 | 9.09 | 20.5 | -2.61
Cc1nc(-c2ccccc2F)sc1C(=O)N1CCN(C)CC1 | -7.34 | 2.7 | 4.45 | -0.679 | -3.85 | 18.5 | 4.62 | 3.72 | 12.2 | -3.18
CCc1nc(C)c(C(=O)NCCN2CCN(C(C)=O)CC2)s1 | -2.42 | 10.4 | 4.38 | -0.373 | 1.43 | -0.702 | 15.7 | 7.84 | 21.2 | -6.18
COc1ccc2c(c1)OC1(CCN(Cc3ccc(F)cc3)CC1)CC2=O | -2.19 | 14.3 | -1.29 | 2.63 | 2.74 | 9.36 | 24.9 | 2.9 | 2.5 | -12.1
Cc1cnn(CC2CCCN2C(=O)c2ccc(OC(C)C)nc2)c1 (stereo not given) | -0.574 | -2.56 | 12.5 | 0.657 | 4.92 | -5.89 | -3.81 | -3.35 | 1.21 | 2.64

Reference: ChEMBL document CHEMBL3988442, “University of Dundee, Small-Polar-MMV Screening Library” (2021)
